In all, about 69,000 compounds went through this assay and about 8,600 (12%) showed an effect of 50% or more. The entries come from a sample that favours strong results as a whole.
system: Plasmodium berghei; assay: Screen against P. berghei liver stage (PbLuc), transformed with Luciferase, at 10uM; format: functional, HepG2; details: tested at 10 uM

| SMILES | INHIBITION [%] |
| --- | --- |
| CC(O)CN1CCC(CN(C)CC(=O)NC2CCOCC2)CC1 (configuration not stated) | -8.31 |
| N#Cc1cccc(CN2CCC3(CC2)CC(c2ccncc2)C(=O)N3)c1 (configuration not stated) | -1.26 |
| CCN(CC)S(=O)(=O)N(C)Cc1ccc2c(c1)OCCO2 | -85 |
| CCc1nccn1-c1nccnc1C1CCCN(C(=O)COC)C1 (configuration not stated) | 48.4 |
| CC(C)c1cnc(CN2CCCC(c3cc(C(N)=O)[nH]n3)C2)o1 (configuration not stated) | -0.113 |
| OC(CN1CCN(Cc2cc(F)ccc2F)CC1)C1CC1 (configuration not stated) | -6.11 |
| COc1ccccc1CCC(=O)N1CCCC(OCc2cccnc2)C1 (configuration not stated) | 25.8 |
| CN(C)Cc1ccnc(C2CCCN2Cc2ccc(F)cn2)n1 (configuration not stated) | 63.4 |
| Cc1nn(-c2ccccc2)nc1C(=O)NCC(c1ccsc1)N(C)C (configuration not stated) | 57.2 |
| CN(C)c1cncc(C2CCCN2S(=O)(=O)c2cn(C)cn2)n1 (configuration not stated) | 32.8 |
| Nc1nc(O)cc(N2CCC(c3cc(Cc4ccccc4)n[nH]3)CC2)n1 | 47 |
| CN(C(=O)Cc1ccc(NC(=O)NC2CC2)cc1)c1ccccc1 | 8.845 |
| CS(=O)(=O)Cc1ccc(CNC(=O)N2CCC(C(N)=O)C2)cc1 (configuration not stated) | 2.97 |
| Cc1nccn1CCN(C)C(=O)C1CCCN(C2CCOCC2)C1 (configuration not stated) | 34.1 |
| Cc1cc(NC2CCc3ncnn3C2)n2ncnc2n1 (configuration not stated) | 57.7 |
| Cn1cc(CN2CCOC3(CCCN(C(=O)c4ccco4)C3)C2)cn1 (configuration not stated) | 8.47 |
| COc1ccc(C(C)NCCc2ccc(NC(C)=O)cc2)c(OC)c1 (configuration not stated) | 1.56 |
| CCN1CCC(CNCc2cc(OC)ccc2OC)C1 (configuration not stated) | 10.1 |
| Cc1nccn1C1CCCN(C(=O)c2ccc3c(c2)CCC3)C1 (configuration not stated) | -0.96 |
| Cn1cc(Cl)c(CN(Cc2ccsc2)CC2CCCO2)n1 (configuration not stated) | 11.5 |
| Cc1nnc([C@@H]2CC[C@@H]3[C@@H](CCN3C3CCC3)O2)o1 | 23.3 |
| O=C(NCC1CCOCC1)[C@H]1C[C@@H]2CCN(Cc3ccncc3)C[C@@H]2O1 | 10 |

| SMILES | INHIBITION [%] |
| --- | --- |
| COc1cc(C(=O)N2CCC(Nc3cccnc3)CC2)ccc1C | -22.1 |
| N#CCCSc1sc2c(O)cc(O)nc2c1C#N | 38.2 |
| Cc1nccn1C1CCCN(C(=O)c2ccc3c(c2)COC3)C1 (configuration not stated) | 57.8 |
| CCc1ccc(S(=O)(=O)N2Cc3c(CN(C)C)nn(C)c3C2)cc1 | 72 |
| CCCc1nc(C)c(C(=O)NCCNc2ncccc2C#N)s1 | -24.2 |
| Cc1nonc1CN(C)Cc1nc(-c2cccc(F)c2F)oc1C | 8.99 |
| COCCc1noc(Cn2c(=O)[nH]c3ccccc32)n1 | -16.5 |
| Cc1nn(C)c2nc(-c3ccccn3)nc(NCCC3CCCN3C)c12 (configuration not stated) | 11.2 |
| CC(C)Cc1noc(CN2CCN(C(=O)c3ccccc3F)CC2)n1 | -19.4 |
| Cc1cc(F)c(S(=O)(=O)NCCCN2CCC(O)CC2)cc1F | -1.53 |
| COc1cc(N2CCC(c3nccn3Cc3ccccc3)CC2)ncn1 | 11.7 |
| Clc1ccc(C2(NCc3noc(C4CC4)n3)CCC2)cc1 | 8.18 |
| c1ccc(NCc2cn3c(n2)CN(Cc2cccnc2)CC3)nc1 | 38.7 |
| Cc1cccc(=O)n1CCC(=O)N(C)Cc1cccc2ncccc12 | 33.1 |
| Fc1ccc(-c2nc(CN3CCOC(Cn4cccn4)C3)co2)cc1 (configuration not stated) | 58 |
| CCC(=O)N1CCCC1C(=O)N1CCC(Cc2ccc(F)cc2)CC1 (configuration not stated) | 49.4 |
| NC(=O)c1cccc(CN2CCOC(Cn3cccn3)C2)c1 (configuration not stated) | 30.2 |
| COc1cccc(NC(=O)Cn2cc(-c3ccccc3)ncc2=O)c1 | 28.2 |
| Cc1ccc(NS(=O)(=O)c2ccc(C#N)cc2)c(CN(C)C)c1 | -33.5 |
| Cc1cc(C)c(CNC(=O)N(C)Cc2cccc(C#N)c2)c(=O)[nH]1 | -3.7 |
| COC(=O)c1ccccc1NC(=O)c1c(C)cn(C)c1CC(=O)O | 19.2 |
| CN(C)[C@@H]1CCN(CC2CC2)[C@H]1Cc1cnn(C)c1 | 1.94 |

| SMILES | INHIBITION [%] |
| --- | --- |
| N#Cc1ccc(NCc2cccnc2N2CCC(C(N)=O)CC2)cn1 | 57.3 |
| Cc1noc(CN(Cc2cccc(C#N)c2)Cc2cccs2)n1 | 1.98 |
| Cc1ccnc(OCC(=O)N2CCC(C(N)=O)CC2)n1 | 26.4 |
| Cn1cc(NC(=O)N2CCC2c2ccccc2)ccc1=O (configuration not stated) | 6.1 |
| CC(=O)N(C)CC(=O)NCC1CCN(c2cc(Cl)ccc2C)C1 (configuration not stated) | -23.7 |
| CN(C)C(=O)C1CCC2(CCN(Cc3cnn(C)c3)CC2)C1 (configuration not stated) | 55.5 |
| N#CCCN(Cc1cccnc1)C(=O)c1ccc(OCC2CC2)cc1 | -92.2 |
| COCCc1noc(CN2CCCC2c2noc(C)n2)n1 (configuration not stated) | -5.32 |
| CC(NC(=O)NCCN1CCCC1)c1nncn1C (configuration not stated) | 56.4 |
| Fc1ccc(CN2CCCC3(CCN(Cc4ncc[nH]4)C3)C2)cc1F (configuration not stated) | 26 |
| CCOCC(=O)NCC1Cn2nnc(-c3cccc(F)c3)c2CO1 (configuration not stated) | 38.5 |
| O=S(=O)(CCNCCn1cccn1)c1ccccc1 | 19.8 |
| Cc1ccc(CN2CCC3(CC2)COCCN3S(C)(=O)=O)o1 | 11.6 |
| Cc1cnc(NC2CCc3c(ccc(=O)n3C)C2)nc1 (configuration not stated) | -14.3 |
| O=C(C1CC1)N1Cc2[nH]nc(COCc3cccnc3)c2C1 | 11.6 |
| CN(CC(=O)N(C)C1CCCCC1)Cc1nc2ccccc2c(=O)[nH]1 | 44.7 |
| CCCOc1ccc(CCC(=O)Nc2nonc2C)cc1 | -11.3 |
| COC(=O)C(CO)NC(=O)c1cn(Cc2ccccc2F)nn1 (configuration not stated) | -4.4 |
| Cc1cc(CN2CCOC(CN(C)C)C2)no1 (configuration not stated) | 53.8 |
| c1ccc(NC[C@@H]2CCC[C@@H]3CN(Cc4csnn4)C[C@@H]32)nc1 | 15.9 |
| O=C(COc1ccc(-n2cccn2)nn1)NC1CCCCC1 | -10.6 |
| O=C1CN(c2ccc(CNC(=O)NCc3ccoc3)cc2)CCN1 | -22.9 |

| SMILES | INHIBITION [%] |
| --- | --- |
| CC(=O)N1CCC(c2ccnc(Nc3cc(C(F)(F)F)ccn3)n2)C1 (configuration not stated) | 2.55 |
| CC(C)c1nnc2n1CCN(Cc1ccc3c(c1)OCO3)CC2 | 54.6 |
| CCc1c(C)sc2nc3n(CCN4CCCCC4)nc(SC)n3c(=O)c12 | 35.1 |
| O=c1n(Cc2ccc(C(F)(F)F)cc2)nc2ncccn12 | -80.9 |
| COC(=O)CC(NC(=O)c1ccc(OC)cc1OC)c1cccs1 (configuration not stated) | 7.08 |
| CC(C)c1nn(C)c(Cl)c1CNCc1ccc2c(c1)OCO2 | 27.8 |
| CCCn1nccc1NC(=O)CN1CCc2c(nc(C3CC3)n2C)C1 | 5.7 |
| CN1CCc2onc(CNc3ncccn3)c2C1 | 19.5 |
| Cc1cccc(CN2CCC3(CCCN(C(=O)N4CCCC4)C3)C2=O)n1 (configuration not stated) | -29.3 |
| CCc1cc2c(N3CCCC(c4cc(C(N)=O)[nH]n4)C3)ncnc2s1 (configuration not stated) | 55 |
| CN(CC(N)=O)CC(=O)N1CC=C(c2ccccc2)CC1 | -46.4 |
| COc1cnc(N2CCN(C)CC2)nc1-c1ccnn1C | 20.8 |
| Cc1nn(C)c(Cl)c1C1CCCN1CC(=O)N1CCOCC1 (configuration not stated) | 33.6 |
| COc1ccc(CNC(C)c2cccc(Br)c2)c(OC)c1OC (configuration not stated) | 70.5 |
| Fc1ccc(C2(c3noc(CCN4CCCCO4)n3)CCOC2)cc1 (configuration not stated) | -23.4 |
| O=C(NCC(CO)Cc1ccc(Cl)cc1)c1ccncc1Cl (configuration not stated) | 5.21 |
| CC(=O)c1cccc(NC(=O)CN2CCCC(C3OCCO3)C2)c1 (configuration not stated) | 53.4 |
| CC(C)CC(=O)NCC(O)c1c(F)cccc1F (configuration not stated) | 21.8 |
| CCOCCC(=O)N(CCC#N)c1ccc(C)c(C)c1 | -2.27 |
| CCc1nc2c(c(NC3CCC3)n1)CCN(C(=O)CO)CC2 | 53.2 |
| CCC(C)(NCC(=O)NC(C)C)c1nc(C)cs1 (configuration not stated) | 76.7 |
| Cc1nnc(NC(=O)CN(C)C2CCCN(c3cccnn3)C2)s1 (configuration not stated) | 12.7 |

| SMILES | INHIBITION [%] |
| --- | --- |
| CC(C)Oc1ccccc1NC(=O)N1CCC(n2cncn2)CC1 | 56.6 |
| CCCS(=O)(=O)N1CCN(c2cc(-n3cccc3)nc(C)n2)CC1 | 34.5 |
| O=C(NCC1CC[C@@]2(CNCCOC2)O1)c1cnccn1 (some centres not stated) | 5.36 |
| CN(Cc1cnn(C)c1)C(=O)C(c1ccccc1)N1CCSCC1 (configuration not stated) | -13.4 |
| COc1ccc(C(=O)N2CCCCC2c2ccccn2)c(OC)n1 (configuration not stated) | 53.2 |
| N#Cc1ccc(S(=O)(=O)NC(=O)C2CC2)c(C(F)(F)F)c1 | 54.9 |
| COc1cccc(-c2nccc(C3CCCN3C)n2)c1 (configuration not stated) | 21.1 |
| NC(=O)C1(CCCc2ccccn2)CCCN(c2ncccn2)C1 (configuration not stated) | -6.3 |
| OCC1CCCCN1Cc1cc(O)c2cccc(F)c2n1 (configuration not stated) | 27.6 |
| Cn1ccc(C(=O)N2CCOC(c3ccccc3)C2)cc1=O (configuration not stated) | 50.5 |
| CNC(=O)CN1CC[C@H]2CN(C(=O)c3ccc(C)cc3)C[C@H]2C1 | -99.2 |
| Cn1ncc2c1CCCC2NCc1cccc(OC2CCCC2)c1 (configuration not stated) | 50.5 |
| O=C(c1cccs1)N1CCc2ncc(Cn3cncn3)n2CC1 | 22.9 |
| COCCN1CCC2(CC1)CN(C(=O)c1ccccc1)CCO2 | 39.5 |
| Cn1ccnc1C(=O)NCc1cc(=O)n2c(n1)CN(CC1CC1)CCC2 | 4.02 |
| Cc1cc(C[S+]([O-])CC(=O)NCc2cccc(Cl)c2)no1 (configuration not stated) | 49.8 |
| Cc1nn(CCNS(=O)(=O)c2ccccc2)c(C)c1Cl | 48.3 |
| CN(Cc1cccnc1)C1CC2(CCN(c3ccccn3)CC2)C1 | 47.8 |
| COC1CCN(c2ccc(NC(=O)Cn3cccc3)cc2)CC1 | 14.2 |
